Source: the supplement of paper PMC10849652
Of roughly 8,800 targets only a part is listed; those with a hit were picked by preference. About 0.5% of all pairs of compound and target were hits.

Tests used:
Test in all cases: log2 fold change, soluble protein after heating vs DMSO (PISA); higher = thermal stabilisation; K562 lysate, 10 uM; active = over 0.2 and 3.5 SD of the protein, either way, in both replicates (recomputed)
vemurafenib = compound: CCCS(=O)(=O)Nc1ccc(F)c(C(=O)c2c[nH]c3ncc(-c4ccc(Cl)cc4)cc23)c1F [vemurafenib]
Method in brief: (§1)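 A 30 min treatment with 10 μM compound was applied to crude K562 extract at 1 mg/mL protein in PBS pH 7.4 with 1 mM MgCl2. Heating for 3 min spanned 48°C-58°C, after which aliquots were pooled, adjusted to 0.5% NP-40 at 4°C and spun at 21,000xg for 90 min. TMTpro 16plex LC-MS/MS of the supernatant, with channel sums equalised, gave values recorded as log-two fold change in thermal stability against solvent controls, from duplicates.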

[1] = compound: CCCS(=O)(=O)Nc1ccc(F)c(C(=O)c2c[nH]c3ncc(Cl)cc23)c1F
Method in brief: as §1

barasertib = compound: CCN(CCCOc1ccc2c(Nc3cc(CC(=O)Nc4cccc(F)c4)[nH]n3)ncnc2c1)CCOP(=O)(O)O [barasertib]
Method in brief: as §1

[2] = compound: CC[C@@H]1C(=O)N(C)c2cnc(Nc3ccc(C(=O)NC4CCN(C)CC4)cc3OC)nc2N1C1CCCC1
Method in brief: as §1

volasertib = compound: CC[C@@H]1C(=O)N(C)c2cnc(Nc3ccc(C(=O)N[C@H]4CC[C@H](N5CCN(CC6CC6)CC5)CC4)cc3OC)nc2N1C(C)C [volasertib]
Method in brief: as §1

[3] = compound: CCn1c(C(=O)N(C2CC2)C2CC2)cc2c3c(ncn3C)c(Nc3cc(C)n(C)n3)nc21
Method in brief: as §1

[4] = compound: CCn1cc(-c2ccnc3[nH]c(-c4cccc(CN(C)C)c4)cc23)c(-c2ccc(NC(=O)N(C)C)cc2)n1
Method in brief: as §1

[5] = compound: CN1CCC(CNc2ccc3ncc(-c4cccc(OC(F)(F)F)c4)n3n2)CC1
Method in brief: as §1

saracatinib = compound: CN1CCN(CCOc2cc(OC3CCOCC3)c3c(Nc4c(Cl)ccc5c4OCO5)ncnc3c2)CC1 [saracatinib]
Method in brief: as §1

sotrastaurin = compound: CN1CCN(c2nc(C3=C(c4c[nH]c5ccccc45)C(=O)NC3=O)c3ccccc3n2)CC1 [sotrastaurin]
Method in brief: as §1

alvocidib = compound: CN1CC[C@H](c2c(O)cc(O)c3c(=O)cc(-c4ccccc4Cl)oc23)[C@H](O)C1 [alvocidib]
Method in brief: as §1

Tubastatin A = compound: CN1CCc2c(c3ccccc3n2Cc2ccc(C(=O)NO)cc2)C1 [Tubastatin A]
Method in brief: as §1

[6] = compound: CNC(=O)C1=CC=CC=C1NC2=NC(=NC=C2Cl)NC3=C(C=C(C=C3)N4CCOCC4)OC
Method in brief: as §1

defactinib = compound: CNC(=O)c1ccc(Nc2ncc(C(F)(F)F)c(NCc3nccnc3N(C)S(C)(=O)=O)n2)cc1 [defactinib]
Method in brief: as §1

[7] = compound: CNc1nc(-c2ccc3c(N)n[nH]c3c2)cc(N2C[C@@H](C(=O)NC3CCCCC3)CC[C@H]2C)n1
Method in brief: as §1

encorafenib = compound: COC(=O)N[C@@H](C)CNc1nccc(-c2cn(C(C)C)nc2-c2cc(Cl)cc(NS(C)(=O)=O)c2F)n1 [encorafenib]
Method in brief: as §1

[8] = compound: COC(=O)[C@H](CCSC)NC(=O)C1=C(C=C(C=C1)NC[C@H](CS)N)C2=CC=CC=C2
Method in brief: as §1

alisertib = compound: COc1cc(Nc2ncc3c(n2)-c2ccc(Cl)cc2C(c2c(F)cccc2OC)=NC3)ccc1C(=O)O [alisertib]
Method in brief: as §1

[9] = compound: COc1cc2nc(-c3cc(F)ccc3O)nc(N[C@@H]3CNC[C@H]3C(C)(C)O)c2cc1OC
Method in brief: as §1

gefitinib = compound: COc1cc2ncnc(Nc3ccc(F)c(Cl)c3)c2cc1OCCCN1CCOCC1 [gefitinib]
Method in brief: as §1

Measured: log2 fold change

GFPT1 (UniProt Q06210)
Chain of UniProt Q06210 (Q06210 whole entry, looked up): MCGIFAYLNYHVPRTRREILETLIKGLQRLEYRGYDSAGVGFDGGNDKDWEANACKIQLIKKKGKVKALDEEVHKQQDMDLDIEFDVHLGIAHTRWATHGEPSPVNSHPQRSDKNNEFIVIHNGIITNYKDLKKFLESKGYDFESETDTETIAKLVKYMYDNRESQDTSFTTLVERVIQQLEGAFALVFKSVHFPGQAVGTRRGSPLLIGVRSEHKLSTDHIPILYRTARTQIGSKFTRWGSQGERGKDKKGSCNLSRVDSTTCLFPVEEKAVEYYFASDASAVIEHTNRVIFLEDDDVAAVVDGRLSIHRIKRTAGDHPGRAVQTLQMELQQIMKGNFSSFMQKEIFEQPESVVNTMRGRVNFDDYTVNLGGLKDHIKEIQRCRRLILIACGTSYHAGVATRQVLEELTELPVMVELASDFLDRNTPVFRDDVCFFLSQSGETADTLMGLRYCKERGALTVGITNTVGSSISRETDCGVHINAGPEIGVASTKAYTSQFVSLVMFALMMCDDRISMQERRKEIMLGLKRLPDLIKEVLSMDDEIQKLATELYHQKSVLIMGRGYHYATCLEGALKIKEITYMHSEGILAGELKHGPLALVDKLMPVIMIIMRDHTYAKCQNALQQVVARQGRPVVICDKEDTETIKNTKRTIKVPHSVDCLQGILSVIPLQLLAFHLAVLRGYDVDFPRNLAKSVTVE
inactive: vemurafenib 0.014 | [1] 0.02 | barasertib 0.009 | [2] -0.026 | volasertib -0.036 | [3] 0.007 | [4] 0.009 | [5] -0.042 | saracatinib 0.009 | sotrastaurin -0.014 | alvocidib 0.022 | Tubastatin A -0.075 | [6] 0.011 | defactinib 0.01 | [7] 0.012 | encorafenib -0.012 | [8] 0.134 | alisertib 0.005 | [9] 0.007 | gefitinib -0.013

FARSA (UniProt Q9Y285)
Chain of UniProt Q9Y285 (Q9Y285 whole entry, looked up): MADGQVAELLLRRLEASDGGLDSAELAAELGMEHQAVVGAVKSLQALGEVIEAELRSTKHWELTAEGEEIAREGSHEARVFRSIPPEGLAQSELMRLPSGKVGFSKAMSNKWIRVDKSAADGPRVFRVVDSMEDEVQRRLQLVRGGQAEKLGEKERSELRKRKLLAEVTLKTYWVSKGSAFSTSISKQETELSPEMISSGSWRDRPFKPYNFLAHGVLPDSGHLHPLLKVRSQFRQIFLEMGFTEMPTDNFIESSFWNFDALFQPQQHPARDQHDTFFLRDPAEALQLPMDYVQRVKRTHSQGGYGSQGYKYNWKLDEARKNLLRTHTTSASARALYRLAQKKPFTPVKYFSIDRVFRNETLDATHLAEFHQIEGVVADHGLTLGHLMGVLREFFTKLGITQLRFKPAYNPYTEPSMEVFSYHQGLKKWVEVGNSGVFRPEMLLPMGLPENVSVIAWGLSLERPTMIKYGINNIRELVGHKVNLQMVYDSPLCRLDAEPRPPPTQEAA
active: sotrastaurin 0.583
inactive: vemurafenib -0.002 | [1] -0.01 | barasertib -0.012 | [2] 0.091 | volasertib -0.035 | [3] -0.068 | [4] -0.018 | [5] 0.054 | saracatinib 0.03 | alvocidib -0.003 | Tubastatin A -0.105 | [6] 0.007 | defactinib 0.045 | [7] 0.019 | encorafenib -0.02 | [8] 0.098 | alisertib 0.01 | [9] 0.017 | gefitinib -0.014

FCHO1 (UniProt O14526)
Chain of UniProt O14526 (O14526 whole entry, looked up): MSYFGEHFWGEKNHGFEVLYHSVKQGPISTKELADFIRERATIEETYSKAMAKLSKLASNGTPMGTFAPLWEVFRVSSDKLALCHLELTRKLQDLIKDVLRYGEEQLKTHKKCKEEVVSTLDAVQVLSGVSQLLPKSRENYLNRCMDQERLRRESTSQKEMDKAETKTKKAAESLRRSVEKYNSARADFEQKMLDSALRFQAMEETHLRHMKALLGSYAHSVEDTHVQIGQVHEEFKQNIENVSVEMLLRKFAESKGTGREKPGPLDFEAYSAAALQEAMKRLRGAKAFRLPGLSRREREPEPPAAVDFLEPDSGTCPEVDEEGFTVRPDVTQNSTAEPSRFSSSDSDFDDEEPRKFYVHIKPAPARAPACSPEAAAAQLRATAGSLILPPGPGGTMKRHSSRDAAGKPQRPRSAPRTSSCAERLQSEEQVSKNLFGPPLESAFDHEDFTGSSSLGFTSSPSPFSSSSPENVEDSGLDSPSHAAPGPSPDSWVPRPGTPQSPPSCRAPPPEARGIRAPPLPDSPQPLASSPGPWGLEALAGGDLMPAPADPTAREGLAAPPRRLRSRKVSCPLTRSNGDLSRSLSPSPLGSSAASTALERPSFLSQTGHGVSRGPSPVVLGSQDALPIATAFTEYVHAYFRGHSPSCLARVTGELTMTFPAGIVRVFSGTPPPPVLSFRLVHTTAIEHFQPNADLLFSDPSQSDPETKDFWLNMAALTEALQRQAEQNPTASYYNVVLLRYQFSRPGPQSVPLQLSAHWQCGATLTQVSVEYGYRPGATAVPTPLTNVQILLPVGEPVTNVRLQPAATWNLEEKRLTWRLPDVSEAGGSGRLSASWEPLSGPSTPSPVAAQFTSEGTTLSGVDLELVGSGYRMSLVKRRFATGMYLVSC
inactive: vemurafenib 0.023 | [1] 0.033 | barasertib 0.02 | [2] 0.023 | volasertib -0.062 | [3] -0.026 | [4] -0.053 | [5] -0.004 | saracatinib 0.006 | sotrastaurin -0.015 | alvocidib 0.027 | Tubastatin A -0.188 | [6] 0.038 | defactinib 0.039 | [7] 0.038 | encorafenib 0.009 | [8] 0.076 | alisertib 0.009 | [9] -0.021 | gefitinib 0.003

ENO1, A0A2R8YEM5
active: [4] -0.44 | [5] 0.325
inactive: vemurafenib -0.03 | [1] -0.017 | barasertib -0.056 | [2] 0.008 | volasertib 0.004 | [3] -0.04 | saracatinib 0.031 | sotrastaurin -0.011 | alvocidib -0.256 | Tubastatin A 0.104 | [6] 0.021 | defactinib 0.043 | [7] 0.002 | encorafenib 0.031 | [8] -0.035 | alisertib 0.006 | [9] -0.001 | gefitinib 0.035

ENO2 (UniProt P09104)
Chain of UniProt P09104 (P09104 whole entry, looked up): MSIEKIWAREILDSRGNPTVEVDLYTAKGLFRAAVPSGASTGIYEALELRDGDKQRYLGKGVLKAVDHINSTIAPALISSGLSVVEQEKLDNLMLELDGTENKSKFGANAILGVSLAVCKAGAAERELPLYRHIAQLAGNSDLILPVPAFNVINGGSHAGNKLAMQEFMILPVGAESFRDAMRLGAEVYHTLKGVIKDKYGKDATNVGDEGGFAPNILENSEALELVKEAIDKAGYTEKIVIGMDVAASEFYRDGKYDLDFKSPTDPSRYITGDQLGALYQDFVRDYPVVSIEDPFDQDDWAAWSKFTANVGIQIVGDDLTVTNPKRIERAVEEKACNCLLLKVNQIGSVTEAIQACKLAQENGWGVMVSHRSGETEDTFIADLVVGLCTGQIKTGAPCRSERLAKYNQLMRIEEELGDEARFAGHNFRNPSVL
active: [5] 0.319 | alvocidib -0.279
inactive: vemurafenib 0.05 | [1] 0.008 | barasertib -0.132 | [2] 0.044 | volasertib 0.046 | [3] -0.069 | [4] -0.231 | saracatinib 0.06 | sotrastaurin 0.034 | Tubastatin A 0.024 | [6] -0.018 | defactinib -0.007 | [7] 0.073 | encorafenib 0.032 | [8] 0.086 | alisertib -0.025 | [9] -0.014 | gefitinib -0.021

FDFT1 (UniProt P37268)
Chain of UniProt P37268 (P37268 whole entry, looked up): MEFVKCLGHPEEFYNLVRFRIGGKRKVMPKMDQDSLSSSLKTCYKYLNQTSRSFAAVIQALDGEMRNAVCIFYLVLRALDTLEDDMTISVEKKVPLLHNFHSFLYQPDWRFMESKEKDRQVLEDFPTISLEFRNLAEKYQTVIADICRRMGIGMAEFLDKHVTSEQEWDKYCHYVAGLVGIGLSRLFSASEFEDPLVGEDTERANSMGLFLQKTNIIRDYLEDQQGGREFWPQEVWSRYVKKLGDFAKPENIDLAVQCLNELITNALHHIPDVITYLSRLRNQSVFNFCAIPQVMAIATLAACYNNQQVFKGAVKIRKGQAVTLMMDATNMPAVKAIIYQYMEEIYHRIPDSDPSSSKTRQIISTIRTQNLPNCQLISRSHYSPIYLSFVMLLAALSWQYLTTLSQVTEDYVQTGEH
inactive: vemurafenib -0.012 | [1] 0.111 | barasertib 0.023 | [2] 0.005 | volasertib -0.069 | [3] 0.01 | [4] -0.047 | [5] -0.022 | saracatinib -0.019 | alvocidib 0.002 | Tubastatin A -0.037 | [6] -0.033 | defactinib -0.048 | [7] -0.018 | encorafenib 0.047 | [8] -0.155 | alisertib 0.068 | [9] 0.018 | gefitinib 0.016
active: sotrastaurin 0.437

FAM118A (UniProt Q9NWS6)
Chain of UniProt Q9NWS6 (Q9NWS6 whole entry, looked up): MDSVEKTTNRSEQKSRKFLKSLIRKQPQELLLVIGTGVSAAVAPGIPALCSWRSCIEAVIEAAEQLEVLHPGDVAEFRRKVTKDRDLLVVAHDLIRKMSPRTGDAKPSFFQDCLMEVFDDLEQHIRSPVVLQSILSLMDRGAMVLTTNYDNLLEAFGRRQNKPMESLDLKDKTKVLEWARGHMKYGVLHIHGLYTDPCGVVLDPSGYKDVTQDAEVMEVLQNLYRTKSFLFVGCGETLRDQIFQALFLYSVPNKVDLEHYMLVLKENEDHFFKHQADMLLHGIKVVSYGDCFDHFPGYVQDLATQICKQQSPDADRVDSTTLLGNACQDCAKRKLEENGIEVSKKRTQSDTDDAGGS
inactive: vemurafenib -0.013 | [1] 0.011 | barasertib 0.018 | [2] -0.017 | volasertib -0.009 | [3] -0.031 | [4] -0.135 | [5] 0.077 | saracatinib 0.063 | sotrastaurin 0.025 | alvocidib 0.006 | Tubastatin A -0.153 | [6] 0.077 | defactinib -0.007 | [7] 0.002 | encorafenib -0.017 | [8] 0.002 | alisertib 0.008 | [9] 0.03 | gefitinib 0.003

FXR1 (UniProt P51114)
Chain of UniProt P51114 (P51114 whole entry, looked up): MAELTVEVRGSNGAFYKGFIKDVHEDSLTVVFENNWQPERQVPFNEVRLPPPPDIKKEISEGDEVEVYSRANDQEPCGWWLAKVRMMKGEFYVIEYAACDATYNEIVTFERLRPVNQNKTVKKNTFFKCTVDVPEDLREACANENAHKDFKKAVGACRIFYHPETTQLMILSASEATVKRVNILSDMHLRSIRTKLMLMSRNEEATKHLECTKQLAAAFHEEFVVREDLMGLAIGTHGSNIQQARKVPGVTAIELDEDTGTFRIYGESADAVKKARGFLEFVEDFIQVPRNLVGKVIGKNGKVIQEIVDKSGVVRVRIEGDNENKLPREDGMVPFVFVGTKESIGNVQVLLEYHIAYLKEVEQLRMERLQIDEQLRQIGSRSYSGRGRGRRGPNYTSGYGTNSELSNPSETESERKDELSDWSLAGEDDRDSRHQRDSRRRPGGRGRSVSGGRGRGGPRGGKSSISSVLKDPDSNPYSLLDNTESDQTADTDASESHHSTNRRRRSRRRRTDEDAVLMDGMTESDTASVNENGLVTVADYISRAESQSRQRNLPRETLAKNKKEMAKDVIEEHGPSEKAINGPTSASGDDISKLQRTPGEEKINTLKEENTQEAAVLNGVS
inactive: vemurafenib -0.047 | [1] 0.009 | barasertib 0.01 | [2] -0.036 | volasertib -0.022 | [3] 0.018 | [4] -0.107 | [5] 0.012 | saracatinib -0.036 | sotrastaurin -0.011 | alvocidib -0.028 | Tubastatin A -0.176 | [6] 0.02 | defactinib -0.043 | [7] -0.039 | encorafenib 0.057 | [8] 0.035 | alisertib -0.012 | [9] 0.012 | gefitinib -0.022
